# Bioassay records (PubChem)
# Only some compounds are listed: those with a hit (about 8% of all), similar ones and a draw of the others.
# MCF10A rerep: induces DNA re-replication in MCF 10a normal breast cells. MCF 10A DNA re-replication, Hoechst nuclear intensity, 48 h. AID 624296. 350,000 compounds, 2.9% hits. Potency, µM (series often up to 46.1 µM), for the others: at the highest dose activity, positive = re-replication, hits mostly activators; note: % of control where 0% means no effect; nearly all actives have a fitted effect of over 50% in size
# KB-V1 MDR tox: kills drug-selected multidrug resistant KB-V1 cells. KB-V1 MDR cells viability, CellTiter-Glo, 72 h. Potency, µM (doses to about 46.1 µM), usual class: cytotoxic. 400,000 compounds, 3.4% hits. AID 1347076; note: % is set by controls: 0 for no effect and ±100 for the full control effect; nearly all actives have a fitted effect of over 60% in size
#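 In this primary screen, KB-V1 cells overexpressing P-gp are incubated with library compounds (lowest to highest concentration) for 72 h at 37 degrees C before a luminescent ATP viability read.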
# KB-3-1 cytotox: kills parental KB-3-1 adenocarcinoma cells; KB-3-1 viability, CellTiter-Glo ATP luminescence, 72 h; Potency, µM (doses to about 46.1 µM), most hits filed as cytotoxic; 400,000 compounds, 1.4% hits; AID 1347075; note: % is set by controls: 0 for no effect and ±100 for the full control effect; nearly all actives have a fitted effect of over 60% in size
#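 Cytotoxicity in the drug-sensitive parental line KB-3-1 was scored as loss of CellTiter-Glo luminescence following 72 h incubation with compound. Values come from curve fitting of normalized concentration-response data.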
# HT1080-NT tox: kills 2HG-producing HT-1080-NT fibrosarcoma cells; HT-1080-NT fibrosarcoma viability, CellTiter-Glo ATP luminescence, 48 h; Potency, µM (top dose mostly 46.1 µM), without a hit: at the top dose activity, negative = less viability, most hits filed as cytotoxic; 360,000 compounds, 1.6% hits; AID 686970;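 note: NT is the 2HG producing partner of a matched IDH1 knockdown line; 0% = DMSO-treated cells and -100% = media-only wells without cells; nearly all actives have a fitted effect of over 55% in size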
#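 Viability by CellTiter-Glo luminescence after 48 h compound exposure at 37C of HT-1080-NT cells (750/well, RPMI, 5% FBS). % activity scaled between DMSO wells and medium-only wells, then curve-fitted and categorized by curve class.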
# SW480 rerep: induces DNA re-replication in SW480 colon adenocarcinoma cells | Potency, µM (titrated, usually from 46.1 µM), inactives show at the top dose re-replication activation, usual class: activators | SW480 DNA re-replication, Hoechst DNA content imaging, 48 h | 340,000 compounds, 1.8% hits; note: % of control where 0% means no effect; nearly all actives have a fitted effect of over 55% in size
#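 250 cells/well; 23 nL cpd via pin tool; 48 hr, 37 C, 5% CO2; Hoechst 40 min; imager read of total nuclear intensity, ex 405/em 500-530 nm.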
# HT1080 IDH1KD tx: HT-1080 IDH1 knockdown cell toxicity (counter line). HT-1080 IDH1 knockdown viability, ATP luminescence, 48 h. Potency, µM (doses to about 46.1 µM), for inactives: at the highest dose activity, negative = toxicity, usual class: cytotoxic. 360,000 compounds, 2% hits. AID 686971;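 note: 0% = DMSO wells and -100% = cell-free medium wells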
#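 CellTiter-Glo luminescence after 48 h compound exposure at 37 degrees C of IDH1-knockdown HT-1080 cells in 5% FBS RPMI. %Activity scaled between DMSO wells and cell-free media wells, with curves fitted and assigned curve classes.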
# The depositor's hits bear a star; i = inactive; ? = inconclusive; . = not tested or not shown; [ ] = another dose, or the depositor's remark. Calls come from the whole dose curve; as a rule, active = well fitted curve in the direction sought with a large enough effect; inconclusive = small, poorly fitted or top-dose-only effect, or another doubt; inactive = no such curve, though single readings can be large; an effect the other way counts as inactive or inconclusive. Potency is the fitted concentration of half-maximal effect.
SMILES,MCF10A rerep,KB-V1 MDR tox,KB-3-1 cytotox,HT1080-NT tox,SW480 rerep,HT1080 IDH1KD tx
COc1ccc(CNC(=O)Cc2csc(Nc3nc(=S)[nH]c4ccccc34)n2)cc1,2.7%,?,i,-7.4%,-7.4%,-6.3%
S=C(NCCC(c1ccccc1)c1ccccc1)Nc1cccc(Cl)c1,?,?,i,?,-2.3%[9.22 µM],?
O=C(CCOc1cccc(Br)c1)Nc1ccc(F)c(S(=O)(=O)N2CCOCC2)c1,?,23.1µM*,i,-16.9%,11.0%,-23.2%
COc1ccc(C(=O)NCC(O)CN2CCOCC2)cc1[N+](=O)[O-] (configuration not stated),10.4%,i,i,-8.7%,2.4%,5.1%
CCc1ccc(/C=N/NC(=O)c2c[nH]c3ccccc23)s1,3.2%,?,i,-5.1%,2.1%,-7.8%
Cc1ccc(C(OCC(O)CNCc2ccc(F)cc2)c2ccccc2)cc1 (configuration not stated),2.59µM*,i,?,-22.6%,5.17µM*,-15.2%
CC(/C=C/c1ccco1)=N\NC(=O)c1cccc(Cl)c1,1.0%,?,i,-22.4%,?,?
CCN1CCN(S(=O)(=O)c2ccc(C(C)(C)C)cc2)CC1,?,i,i,-0.5%,23.1µM*,6.7%
Nc1c(C(=O)Nc2ccc(S(=O)(=O)N3CCCC3)cc2)sc2nc3ccc(OC(F)(F)F)cc3cc12,?,?,14.6µM*,?,15.3%,?
COc1ccc2[nH]c(=O)c(CN(Cc3nnnn3Cc3ccco3)C3CCCCC3)cc2c1,30.0%,i,?,-0.1%,?,0.0%
COc1ccccc1-c1cc(C(=O)NCc2cccs2)no1,26.1%,i,i,-2.6%,3.4%,5.0%
COc1cccc(-c2nnc3sc(C4CCCCC4)nn23)c1,?,3.66µM*,?,1.3%,5.7%,-6.0%
O=C(CCNS(=O)(=O)c1cccc2nsnc12)NC1CCCc2ccccc21 (configuration not stated),2.1%,i,i,-9.3%,-1.2%,-4.6%
O=C1CSC2(C(=O)N(Cc3ccccc3)c3ccccc32)N1c1ccc(Cl)cc1 (configuration not stated),.,i,?,.,.,.
Cc1oncc1-c1csc(-c2ccccc2Cl)n1,-4.1%,13µM*,?,16.5%,i[1.84 µM],-1.6%
Cc1ccc(S(=O)(=O)c2c(N)n(CC3CCOC3)c3nc4ccccc4nc23)cc1 (configuration not stated),0.1%,?,i,0.8%,-3.9%,-4.0%
CC1CCN(S(=O)(=O)c2ccc(NC(=O)[C@@H]3CCCN3C(=O)c3cccs3)cc2)CC1,11.8%,20.6µM*,i,8.0%,9.7%,6.6%
CCCCc1c(-c2ccc(OC)cc2)ncn1CCc1ccccc1OC,.,14.6µM*,?,16.4µM*,.,16.4µM*
CCc1cc(=O)[nH]c(-n2[nH]c(-c3ccccc3)cc2=O)n1,2.9%,?,i,14.6%,-87.3%,0.2%
O=C(Nc1ccncc1)C1c2ccccc2Oc2ccccc21,-0.9%,14.6µM*,i,-0.2%,-3.0%,-16.9%
CC(=O)N1CCc2c(sc(NC(=O)CSc3ccc(C)cc3)c2-c2nc3ccccc3s2)C1,.,i,i,.,.,.
CN(C)S(=O)(=O)Nc1ccc(Br)cc1F,0.5%,i,i,-6.3%,0.5%,3.2%
O=C(Nc1cc(Cl)ccc1-n1cncn1)c1ccc([N+](=O)[O-])o1,?,?,13µM*,-21.9%,20.6µM*,-21.6%
Cc1ccc2c(cnn2C(=O)CCCC(=O)NCc2cccc(F)c2)c1,-0.4%,i,i,0.0%,-2.2%,-2.6%
COc1ccccc1C(=O)NCCC(=O)Nc1nc2ccccc2[nH]1,-0.6%,i,i,-11.1%,-34.5%,-5.0%
SMILES,MCF10A rerep,KB-V1 MDR tox,KB-3-1 cytotox,HT1080-NT tox,SW480 rerep,HT1080 IDH1KD tx
C/C(CCC1CC(C)OC1=O)=N/Nc1nc(-c2ccccc2)cs1 (configuration not stated),9.8%,i,i,?,6.5%,?
COc1cc(/C=C/C(=O)OCC(=O)Nc2nnc(-c3ccccc3)o2)cc(OC)c1OC,?,11.6µM*,i,2.4%,-4.0%,-7.0%
CCCNC(=O)c1c(N)n(-c2cccc(OC)c2)c2nc3ccccc3nc12,7.31µM*,?,i,-13.4%,?,-14.3%
CCOC(=O)Cc1nn(Cc2nc(-c3ccc(C)cc3)cs2)c(=O)c2ccccc12,-1.0%,?,i,16.4µM*,-2.5%,-8.1%
Cc1cc(S(=O)(=O)N2CCOCC2)ccc1OCC(=O)NCCCn1ccnc1,-0.2%,?,i,-1.3%,?,0.0%
O=S(=O)(c1ccc(OCC(O)CNC23CC4CC(CC(C4)C2)C3)c(Cl)c1)N1CCOCC1 (configuration not stated),?,?,?,20.6µM*,16.4µM*,13µM*
CC1CCc2sc3ncn4nc(C(=O)NCc5ccco5)nc4c3c2C1 (configuration not stated),1.8%,6.51µM*,i,12.1%,-5.0%,23.1%
O=C(COC(=O)CCC1CCCC1)Nc1ccc(Cl)cc1F,-6.3%,i,i,-3.8%,23.1µM*,14.3%
CC(C)(C)c1ccc(N/N=C(\C#N)S(=O)(=O)C(C)(C)C)cc1,5.9%,?,?,23.1µM*,7.1%,?
CCOC(=O)C1=CCC(c2ccco2)N(S(=O)(=O)c2ccc(C)cc2)C1 (configuration not stated),.,i,i,-24.0%,.,-18.8%
N#Cc1cc2ccccc2nc1SCC(=O)Nc1ccccc1N1CCOCC1,-2.4%,4.61µM*,i,7.0%,-7.9%,-0.1%
c1ccc(-n2ncc3c(NCC4CCCO4)ncnc32)cc1 (configuration not stated),28.7%,?,i,0.1%,-3.4%[9.22 µM],-0.6%
CCOC(=O)NC1CCc2cc(OC)c(OC)c(OC)c2-c2ccc(SC)c(=O)cc21 (configuration not stated),?,0.231µM*,0.164µM*,0.0092µM*,0.0366µM*,0.103µM*
Cc1ccc(-n2cc(CNCCN3CCOC3=O)c(-c3ccc(F)cc3)n2)cc1,15.0%,?,i,-20.5%,-10.7%,-23.2%
Cc1cccc(C(=O)Nc2ccc(C(=O)Nc3ccc(O)cc3)cc2)c1,14.6µM*,i,i,20.6µM*,-0.7%,7.31µM*
CCOc1ccccc1NS(=O)(=O)c1ccc(-c2cnc(C3CC3)o2)cc1,?,?,0.291µM*,0.206µM*,?,0.206µM*
CCCn1c(SCC(=O)Nc2nnc(-c3ccccc3)s2)nnc1-c1ccccn1,18.4µM*,i,i,17.0%,-0.2%,16.7%
